These results are taken from PubChem BioAssay AID504340 (NMMLSC, 2011).

Values without a mark were called inactive.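 How the source made its calls: active means GFP response above 150% of the DMSO control; inconclusive means Under 70 cell events counted for a yeast strain; inactive means the rest.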

This test in a line: yeast TOR pathway CIT2-GFP reporter retest – flow cytometry, third cherry pick, single plex, confirmation (AID 504340).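 Further: median GFP fluorescence over all cells with no mother versus daughter split; sample signal as a ratio to the plate DMSO mean so 100% equals DMSO.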 To be noted: S. cerevisiae CIT2-GFP strain, 3 h, at 10 µM, hits give high values. In general terms: In flow cytometry, cells or beads pass a laser one at a time.
Take `CC1=CN2C(=N)/C(=C/c3ccc(C)o3)C(=O)N=C2S1`: the GFP response vs DMSO is 112%. Consider `Cc1ccc2c(Cl)cc(Cl)c(OCC(=O)O)c2n1`, for which the GFP response vs DMSO is 109%.

For `CCN(CC)C(=O)Oc1ccnc2cc(Cl)ccc12`, the GFP response vs DMSO is 107%. Turning to `CCc1sc(C(=O)Nc2nc(-c3ccccn3)cs2)cc1C`, the GFP response vs DMSO was 109%.

In the case of `CN1CCN(C(=O)c2cc(COc3ccc(F)cc3Cl)on2)CC1c1ccccc1` (centres undefined), the GFP response vs DMSO is 106%. In the case of `Cc1cc(C)c(NC(=O)CC(=O)c2ccccc2)c(Cl)c1` it was 92.8%; in that of `COc1ccccc1-c1cc(C(F)(F)F)nc(S(C)(=O)=O)n1`, 106%. In the case of `CN(C)CCCNc1cc(O)c2ncccc2c1` it was 112%. In the case of `COc1ccc(OC)c(N/C(C)=C/C(=O)c2ccccc2)c1` it was 99.3%; in that of `COc1cccc(N/C=C/C(=O)c2ccc(Cl)cc2)c1`, 107%. With `OCc1ccnc2c(O)cccc12`, the GFP response vs DMSO was 94.5%.

For the molecule `CC1=CN2C(=N)/C(=C/c3ccco3)C(=O)N=C2S1`, the GFP response vs DMSO is 112%. As to `CCC(=O)Nn1cnc2c(c1=O)C1(CCCCC1)Cc1ccccc1-2`, the GFP response vs DMSO is 99.3%.

As for `CC(=O)C(CC(=O)N1CCCC1)C(=O)Nc1ccc(Cl)cc1` (centres undefined), the GFP response vs DMSO was 109%. Regarding `COc1cccc2c(Cl)c(CCCl)c(C)nc12`, the GFP response vs DMSO is 111%. In the case of `Nc1cccc2c1C(=O)c1ccc(Cl)cc1C2=O` it was 107%. Turning to `Cc1ccc(NC(=O)O/N=C2\CCCCC2c2ccc([N+](=O)[O-])cc2[N+](=O)[O-])cc1` (centres undefined), the GFP response vs DMSO is 106%. With `CCc1c(C)nc2c(OC)cccc2c1Cl`, the GFP response vs DMSO is 97.7%.

As for `CCC(C)Nc1nc(N)c([N+](=O)[O-])c(Nc2cc(OC)ccc2OC)n1` (centres undefined), the GFP response vs DMSO was 101%. In the case of `Nn1cnc2c(c1=O)C1(CCCCC1)Cc1ccccc1-2` it was 129%.

For `Cc1ccc(C)c(Nc2ncnc(N)c2[N+](=O)[O-])c1`, the GFP response vs DMSO was 104%.

`CSc1nc(Nc2ccc(Cl)cc2)c(C#N)c(=O)[nH]1`: the GFP response vs DMSO is 104%. For `Cc1cccc(C)c1Nc1ncnc(N)c1[N+](=O)[O-]` the value was 103%; for `Nc1ncnc(Nc2cc(Cl)cc(Cl)c2)c1[N+](=O)[O-]`, 97.7%; for `COc1cccc(N/C=C/C(=O)c2ccc(C)cc2)c1`, 92.8%. For `CC(=O)C(Cl)C(=O)Nc1ccccc1` (centres undefined) the value was 121%. As to `Nc1[nH]c(=O)nc(Nc2ccccc2)c1N=O`, the GFP response vs DMSO was 92.8%. For `Cc1ccc(Nc2nc(N)[nH]c(=O)c2N=O)cc1` the value was 106%; for `COCCCNc1nc(N)c([N+](=O)[O-])c(Nc2cc(OC)ccc2OC)n1`, 106%; for `CCCCC(=O)NCCc1cc2c(OC)ccc(OC)c2[nH]c1=O`, 96.1%. With `CS(=O)(=O)c1nc(-c2ccc(F)cc2)cc(C(F)(F)F)n1`, the GFP response vs DMSO is 107%. Consider `O=C(Nc1ccccc1Cl)ON=C1c2ccccc2-c2ccccc21`, for which the GFP response vs DMSO is 116%. `Brc1ccc2ncnc(NCc3ccccc3)c2c1`: the GFP response vs DMSO was 112%. For `NC(=O)c1ccnc2c(O)cccc12` the value was 101%; for `Cn1cccc1C(=O)Nc1nc(-c2ccccn2)cs1`, 106%. `CSc1ccccc1OCc1cc(C(=O)N2CCN(C)C(c3ccccc3)C2)no1` (centres undefined): the GFP response vs DMSO was 99.3%.

For the molecule `COc1ccc(NC(=O)O/N=C2/CCCc3ccc(OC)cc32)cc1`, the GFP response vs DMSO is 104%. In the case of `O=C(/C=C/Nc1cccc(O)c1)c1ccccc1` it was 111%; in that of `C/C(=C\C(=O)c1ccccc1)Nc1ccc(O)cc1`, 103%.
